Test results as given in PubChem BioAssay AID1159580 (chemical genetic matrix, 2015).
Where “and” joins values, the source holds several entries; their conditions need not be identical. Equal values may be shown once. Out of some 5,500 compounds screened, about 2,000 (36%) were called active. Another 18% or so got no clear call; they are omitted. Rule as the data show it: active = normalized growth mostly below about 0.91 (no sharp cut-off); inconclusive = no clear call, values can overlap the other calls; inactive = mostly above about 0.92. The list shows a part of the results.

Assay: chemical genetic growth profiling, strain panel (AID 1159580);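 also: tested at 20 µM; growth read once vehicle control cultures reached saturation at 30 °C; 1 = growth at the plate median or of vehicle wells; lower values mean less growth of the strain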
Conditions: S. cerevisiae deletion strains, growth OD

Measured: normalized growth

CCCNC(C)C(=O)Nc1ccccc1C (stereo not given)
inactive: locus YAL013W, strain DEP1, active compounds read low 1.01 | locus YAL021C, strain ccr4, active compounds read low 1.01 | locus YAL026C, strain drs2, active compounds read low 1.01 | locus YAL030W, strain snc1, active compounds read low 0.995 | locus YAL040C, strain CLN3, active compounds read low 1.07 | locus YBL061C, strain skt5, active compounds read low 1.01 | locus YBR009C, strain hhf1, active compounds read low 1.01 | locus YBR021W, strain FUR4, active compounds read low 1.01 | locus YBR023C, strain chs3, active compounds read low 1 | locus YBR171W, strain sec66, active compounds read low 1.01 | locus YBR229C, strain ROT2, active compounds read low 1.01 | locus YBR231C, strain swc5, active compounds read low 1.01 | locus YBR279W, strain paf1, active compounds read low 1.01 | locus YCL011C, strain gbp2, active compounds read low 0.999 | locus YCL016C, strain dcc1, active compounds read low 1.01 | locus YCL029C, strain bik1, active compounds read low 1 | locus YCL061C, strain MRC1 (second series), active compounds read low 1.01 | locus YCL061C, strain MRC1, active compounds read low 0.997 | locus YCL069W, strain vba3, active compounds read low 1.01 | locus YCR088W, strain abp1, active compounds read low 1.01 | locus YDL005C, strain med2, active compounds read low 1 | locus YDL035C, strain GPR1, active compounds read low 1.01 | locus YDL040C, strain nat1, active compounds read low 1.01 | locus YDL074C, strain BRE1, active compounds read low 1.02 | locus YDL101C, strain DUN1, active compounds read low 1.02 | locus YDL134C, strain PPH21, active compounds read low 1.01 | locus YDL185W, strain tfp1, active compounds read low 0.997 | locus YDL192W, strain arf1, active compounds read low 0.996 | locus YDR001C, strain nth1, active compounds read low 1 | locus YDR069C, strain doa4, active compounds read low 1.02 | locus YDR101C, strain arx1, active compounds read low 1 | locus YDR137W, strain rgp1, active compounds read low 1.03 | locus YDR150W, strain NUM1, active compounds read low 1.01 | locus YDR159W, strain sac3, active compounds read low 1 | locus YDR162C, strain NBP2, active compounds read low 1.01 | locus YDR195W, strain ref2 1.01 | locus YDR297W, strain sur2, active compounds read low 1 | locus YDR318W, strain mcm21, active compounds read low 0.998 | locus YDR334W, strain swr1, active compounds read low 0.998 | locus YDR335W, strain msn5, active compounds read low 1.01 | locus YDR363W, strain ESC2, active compounds read low 1.05 | locus YDR388W, active compounds read low 0.99 | locus YDR392W, strain spt3, active compounds read low 1.01 | locus YDR502C, strain sam2, active compounds read low 0.991 | locus YEL003W, strain gim4, active compounds read low 0.998 | locus YEL037C, strain rad23, active compounds read low 0.994 | locus YEL061C, strain CIN8 (second series), active compounds read low 1.01 | locus YEL061C, strain CIN8, active compounds read low 1.01 | locus YER002W, strain NOP16, active compounds read low 0.995 | locus YER015W, strain faa2, active compounds read low 0.984 | locus YER016W, strain bim1, active compounds read low 0.999 | locus YER110C, active compounds read low 0.991 | locus YER111C, strain swi4, active compounds read low 1 | locus YER155C, strain BEM2 (second series), active compounds read low 1.01 | locus YER155C, strain BEM2, active compounds read low 1.01 | locus YER167W, strain BCK2, active compounds read low 1 | locus YFR010W, strain ubp6, active compounds read low 0.992 | locus YGL078C, strain dbp3, active compounds read low 0.987 | locus YGL086W, strain mad1, active compounds read low 0.993 | locus YGL167C, strain pmr1, active compounds read low 1.01 | locus YGL173C, strain kem1, active compounds read low 1 | locus YGL227W, strain vid30, active compounds read low 1 | locus YGL240W, strain doc1, active compounds read low 1.01 | locus YGL248W, strain PDE1, active compounds read low 1.02 | locus YGL253W, strain hxk2, active compounds read low 1.01 | locus YGR078C, strain PAC10, active compounds read low 1 | locus YGR135W, strain pre9, active compounds read low 0.957 | locus YGR229C, strain SMI1, active compounds read low 0.99 and 1.01 | locus YGR252W, strain gcn5, active compounds read low 0.911 | locus YHR013C, strain ard1, active compounds read low 1.01 | locus YHR027C, strain rpn1, active compounds read low 1.01 | locus YHR030C, strain SLT2, active compounds read low 1.01 and 1.04 | locus YHR079C, strain IRE1 (second series), active compounds read low 1.01 | locus YHR079C, strain IRE1, active compounds read low 1.06 | locus YHR094C, strain hxt1, active compounds read low 0.982 | locus YHR129C, strain ARP1, active compounds read low 1.01 | locus YHR142W, strain chs7, active compounds read low 1 | locus YHR200W, strain rpn10, active compounds read low 0.999 | locus YIL066C, strain RNR3, active compounds read low 1.02 | locus YIL073C, strain SPO22, active compounds read low 0.989 | locus YIL125W, strain kgd1, active compounds read low 0.981 | locus YIR030C, strain dcg1, active compounds read low 0.994 | locus YJL092W, strain hpr5, active compounds read low 1 | locus YJL095W, strain BCK1 (second series), active compounds read low 1.01 | locus YJL095W, strain BCK1, active compounds read low 1.02 and 1.05 | locus YJL115W, strain asf1, active compounds read low 1.01 | locus YJL129C, strain trk1, active compounds read low 1.01 | locus YJL134W, strain LCB3, active compounds read low 1.01 | locus YJL154C, strain vps35, active compounds read low 1 | locus YJL164C, strain tpk1, active compounds read low 0.958 | locus YJL166W, strain qcr8, active compounds read low 0.999 | locus YJL168C, strain set2, active compounds read low 0.991 | locus YJL187C, strain SWE1 (second series), active compounds read low 1.02 | locus YJL187C, strain SWE1, active compounds read low 0.999 | locus YJR043C, strain POL32, active compounds read low 1
